The target of experiment [1] is T1, GST-Nv-NF-kB (Ser allele) (Nematostella vectensis, UniProt A7UNT2 2-411).
T1 sequence: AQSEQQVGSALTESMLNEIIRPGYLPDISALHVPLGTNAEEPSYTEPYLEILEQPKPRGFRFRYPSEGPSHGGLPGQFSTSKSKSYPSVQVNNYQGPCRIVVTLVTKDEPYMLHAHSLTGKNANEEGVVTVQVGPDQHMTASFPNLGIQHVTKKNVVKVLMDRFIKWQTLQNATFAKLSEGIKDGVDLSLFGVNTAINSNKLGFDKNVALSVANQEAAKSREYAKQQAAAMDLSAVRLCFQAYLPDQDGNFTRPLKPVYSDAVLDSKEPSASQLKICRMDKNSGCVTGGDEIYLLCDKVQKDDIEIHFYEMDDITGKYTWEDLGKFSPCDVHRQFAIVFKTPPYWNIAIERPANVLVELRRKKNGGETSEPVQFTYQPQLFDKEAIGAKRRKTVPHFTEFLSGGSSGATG
The experiment is described as follows: protein-binding microarray (PBM); PBM: ~300 nM protein, 6 mM HEPES pH 7.8, 80 mM KCl, 0.5 mM EDTA, 0.5 mM EGTA, 6% glycerol, 35 ng/ul poly-dIdC, 1% milk, 1 h, room temperature; Ap Aiptasia and Nv Nematostella (sea anemones) / Co Capsaspora / Aq Amphimedon (sponge) / Dm Drosophila / Hu human; RHD is the Rel homology domain; high values mean tight binding. Particulars: dsDNA, one strand shown.

Experiment [2] concerns the target GST-Hu-p50 (Homo sapiens, UniProt P19838 7-356). The description is as above. Particulars: dsDNA, one strand shown.

Drawing on publication PMC5700166, this text covers binding signal for 37 sequences.

Sequence of GST-Hu-p50 (P19838 7-356): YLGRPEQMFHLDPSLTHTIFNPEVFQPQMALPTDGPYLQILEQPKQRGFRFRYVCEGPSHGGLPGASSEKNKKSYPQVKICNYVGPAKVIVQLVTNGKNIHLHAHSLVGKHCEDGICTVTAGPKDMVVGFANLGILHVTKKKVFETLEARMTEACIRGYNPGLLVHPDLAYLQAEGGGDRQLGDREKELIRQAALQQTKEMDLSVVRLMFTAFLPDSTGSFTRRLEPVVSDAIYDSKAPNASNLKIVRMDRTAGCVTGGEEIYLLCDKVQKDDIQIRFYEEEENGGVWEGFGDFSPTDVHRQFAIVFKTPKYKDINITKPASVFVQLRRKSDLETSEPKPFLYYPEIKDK

On to “CCGATTAACATCAATTCCCAAGGTGATGTTAATCGGGTCTTGATTCGCTTGACGCTGCTG”, for which the figures for the binding signal in experiment [1] and in experiment [2] were 2.02 z-score and 2.13 z-score, respectively.

Regarding “CCGATTAACATCAGGGGGTATACTGATGTTAATCGGGTCTTGATTCGCTTGACGCTGCTG”, the binding signal in experiment [1] turned out to be 4.26 z-score; in experiment [2] it was 3.99 z-score.

Regarding “CCGATTAACATCAGGGAACTACCTGATGTTAATCGGGTCTTGATTCGCTTGACGCTGCTG”, the binding signal stood at 4.46 z-score in experiment [1] and 3.92 z-score in experiment [2].

Turning to “CCGATTAACATCAGGGCTTTACCTGATGTTAATCGGGTCTTGATTCGCTTGACGCTGCTG”, the binding signal was 1.71 z-score in experiment [1] and 2.02 z-score in experiment [2].

Regarding “CCGATTAACATCATAGTCCCATGTGATGTTAATCGGGTCTTGATTCGCTTGACGCTGCTG”, the binding signal was 1.82 z-score in experiment [1] and 1.34 z-score in experiment [2].

As for “CCGATTAACATCAAGGTTTTCCCTGATGTTAATCGGGTCTTGATTCGCTTGACGCTGCTG”, the binding signal in experiment [1] worked out at 6.21 z-score; in experiment [2], 4.23 z-score.

“CCGATTAACATCAAAATTCCCATTGATGTTAATCGGGTCTTGATTCGCTTGACGCTGCTG”: the values for the binding signal in experiment [1] and in experiment [2] were 5.71 z-score and 4.55 z-score, respectively.

For the sequence “CCGATTAACATCAAGGGGGGATATGATGTTAATCGGGTCTTGATTCGCTTGACGCTGCTG”, the binding signal in experiment [1] is 4.16 z-score; in experiment [2], 4.95 z-score.

With “CCGATTAACATCAGGCAAGTCCCTGATGTTAATCGGGTCTTGATTCGCTTGACGCTGCTG”, the figures for the binding signal in experiment [1] and in experiment [2] were 3.07 z-score and 3.44 z-score, respectively.

“CCGATTAACATCATGGGTGGGAATGATGTTAATCGGGTCTTGATTCGCTTGACGCTGCTG”: the binding signal came out at 1.12 z-score in experiment [1] and 1.32 z-score in experiment [2].

Turning to “CCGATTAACATCAGGGGGATCACTGATGTTAATCGGGTCTTGATTCGCTTGACGCTGCTG”, the results for the binding signal in experiment [1] and in experiment [2] were 5.27 z-score and 5.04 z-score, respectively.

Consider “CCGATTAACATCAAGTATTCCCATGATGTTAATCGGGTCTTGATTCGCTTGACGCTGCTG”, for which the binding signal in experiment [1] was determined as 2.35 z-score; in experiment [2] it was 1.64 z-score.

As for “CCGATTAACATCAAAAATTCCGGTGATGTTAATCGGGTCTTGATTCGCTTGACGCTGCTG”, the binding signal in experiment [1] was determined as 1.4 z-score; in experiment [2] it was 3.12 z-score.

In the case of “CCGATTAACATCAGGGAGGGTAATGATGTTAATCGGGTCTTGATTCGCTTGACGCTGCTG”, the binding signal in experiment [1] came to 2.16 z-score; in experiment [2], 1.6 z-score.

Turning to “CCGATTAACATCACAAATGGGAATGATGTTAATCGGGTCTTGATTCGCTTGACGCTGCTG”, the binding signal in experiment [1] was found to be 1.63 z-score; in experiment [2] it was 1.06 z-score.

Take “CCGATTAACATCAGATACCCCCCTGATGTTAATCGGGTCTTGATTCGCTTGACGCTGCTG”: the binding signal was determined as 4.05 z-score in experiment [1] and 4.1 z-score in experiment [2].

With “CCGATTAACATCAATTTTCCCAATGATGTTAATCGGGTCTTGATTCGCTTGACGCTGCTG”, the binding signal in experiment [1] turned out to be 4.62 z-score; in experiment [2], 3.18 z-score.

As to “CCGATTAACATCATCAGGGAAAATGATGTTAATCGGGTCTTGATTCGCTTGACGCTGCTG”, the values for the binding signal in experiment [1] and in experiment [2] were 5.74 z-score and 2.83 z-score, respectively.

Turning to “CCGATTAACATCACTAAATTCCCTGATGTTAATCGGGTCTTGATTCGCTTGACGCTGCTG”, the binding signal in experiment [1] is 5.8 z-score; in experiment [2], 4.08 z-score.

Regarding “CCGATTAACATCACCGCCCCACGTGATGTTAATCGGGTCTTGATTCGCTTGACGCTGCTG”, the binding signal stood at 1.37 z-score in experiment [1] and 2.36 z-score in experiment [2].

As for “CCGATTAACATCAGGGGTTCCACTGATGTTAATCGGGTCTTGATTCGCTTGACGCTGCTG”, the figures for the binding signal in experiment [1] and in experiment [2] were 1.62 z-score and 2.51 z-score, respectively.

Take “CCGATTAACATCAGGGCAGTACCTGATGTTAATCGGGTCTTGATTCGCTTGACGCTGCTG”: the figures for the binding signal in experiment [1] and in experiment [2] were 2.24 z-score and 2.22 z-score, respectively.

For the sequence “CCGATTAACATCAAATGACCCCCTGATGTTAATCGGGTCTTGATTCGCTTGACGCTGCTG”, the binding signal in experiment [1] stood at 2.69 z-score; in experiment [2], 2.89 z-score.

For the sequence “CCGATTAACATCAGGGGAGAATATGATGTTAATCGGGTCTTGATTCGCTTGACGCTGCTG”, the values for the binding signal in experiment [1] and in experiment [2] were 6.21 z-score and 4.46 z-score, respectively.

With “CCGATTAACATCAGGGATCACCCTGATGTTAATCGGGTCTTGATTCGCTTGACGCTGCTG”, the binding signal in experiment [1] is 1.43 z-score; in experiment [2], 2.48 z-score.

In the case of “CCGATTAACATCAGGGGTTCACCTGATGTTAATCGGGTCTTGATTCGCTTGACGCTGCTG”, the binding signal in experiment [1] came to 3.04 z-score; in experiment [2] it was 3.78 z-score.

In the case of “CCGATTAACATCAGGGAACCCCATGATGTTAATCGGGTCTTGATTCGCTTGACGCTGCTG”, the binding signal in experiment [1] stood at 1.33 z-score; in experiment [2] it was 2.54 z-score.

For “CCGATTAACATCAAAAATCCCTATGATGTTAATCGGGTCTTGATTCGCTTGACGCTGCTG”, the results for the binding signal in experiment [1] and in experiment [2] were 4.2 z-score and 4.72 z-score, respectively.

As for “CCGATTAACATCAGGATTTTACCTGATGTTAATCGGGTCTTGATTCGCTTGACGCTGCTG”, the binding signal in experiment [1] was found to be 3.67 z-score; in experiment [2], 2.65 z-score.

Turning to “CCGATTAACATCAAGAATTCCCATGATGTTAATCGGGTCTTGATTCGCTTGACGCTGCTG”, the binding signal in experiment [1] was 5.01 z-score; in experiment [2], 4.34 z-score.

Regarding “CCGATTAACATCAGGGGGAGAGATGATGTTAATCGGGTCTTGATTCGCTTGACGCTGCTG”, the binding signal turned out to be 4.36 z-score in experiment [1] and 4.17 z-score in experiment [2].

Consider “CCGATTAACATCAGGGCAGCCCCTGATGTTAATCGGGTCTTGATTCGCTTGACGCTGCTG”, for which the binding signal was found to be 2.79 z-score in experiment [1] and 4.31 z-score in experiment [2].

Consider “CCGATTAACATCAAAATAATCCCTGATGTTAATCGGGTCTTGATTCGCTTGACGCTGCTG”, for which the binding signal is 3.57 z-score in experiment [1] and 3.58 z-score in experiment [2].

Regarding “CCGATTAACATCAAAAAACACCCTGATGTTAATCGGGTCTTGATTCGCTTGACGCTGCTG”, the binding signal was 4.25 z-score in experiment [1] and 5.16 z-score in experiment [2].

As to “CCGATTAACATCAACGCCCCCCCTGATGTTAATCGGGTCTTGATTCGCTTGACGCTGCTG”, the binding signal in experiment [1] came out at 4.55 z-score; in experiment [2] it was 4.25 z-score.

On to “CCGATTAACATCAGAACTTCCCATGATGTTAATCGGGTCTTGATTCGCTTGACGCTGCTG”, for which the figures for the binding signal in experiment [1] and in experiment [2] were 2.2 z-score and 1.47 z-score, respectively.

As for “CCGATTAACATCAGGAGTTACCCTGATGTTAATCGGGTCTTGATTCGCTTGACGCTGCTG”, the binding signal in experiment [1] worked out at 1.4 z-score; in experiment [2], 2.44 z-score.
